The panel holds about 83,000 compounds, 20% with a hit somewhere; the sample as a whole holds those more often.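 The endpoint reported here, percent growth, reads 100 for growth as untreated, 0 for no net growth and -100 for all cells dead.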 The source made the active and inactive calls. Rule for the calls: active = growth percent below 10; inactive = the rest.
Experiments:
Assay in all cases: NCI-60 one-dose screen, 48 h (100 = growth as untreated, 0 = no growth, -100 = all killed)
[1] = test system: NCI-H23 lung; details: 10 µM unless noted
[2] = test system: NCI-H226 lung; details: 10 µM unless noted
[3] = test system: NCI-H322M lung; details: 10 µM unless noted
[4] = test system: HOP-62 NSCLC; details: 10 µM unless noted
[5] = test system: NCI-H460 lung; details: 10 µM unless noted
[6] = test system: HOP-92 NSCLC; details: 10 µM unless noted
[7] = test system: NCI-H522 lung; details: 10 µM unless noted
[8] = test system: A549/ATCC NSCLC; details: 10 µM unless noted
[9] = test system: 786-0 renal; details: 10 µM unless noted
[10] = test system: COLO 205 colon; details: 10 µM unless noted
[11] = test system: DU-145 prostate; details: 10 µM unless noted
[12] = test system: K-562 leukemia; details: 10 µM unless noted
[13] = test system: MALME-3M melanoma; details: 10 µM unless noted
[14] = test system: MDA-MB-231 breast; details: 10 µM unless noted
[15] = test system: RXF 393 renal; details: 10 µM unless noted
[16] = test system: SF-268 CNS; details: 10 µM unless noted
[17] = test system: SF-295 CNS; details: 10 µM unless noted
[18] = test system: SF-539 CNS; details: 10 µM unless noted
[19] = test system: UACC-257 melanoma; details: 10 µM
[20] = test system: M14 melanoma; details: 10 µM unless noted

Measured: growth

Nc1c(C(=O)Nc2cccc(C(F)(F)F)c2)sc2nc3c(cc12)CCCCC3
active: [1] 3.46% | [3] -5.26% | [4] 3.07% | [8] -18.4% | [9] -62.8% | [13] -20.4% | [14] -29.5% | [15] -20.7% | [18] -63.3%
inactive: [2] 11.3% | [5] 10.3% | [6] 17.5% | [7] 20% | [10] 65.1% | [11] 44.1% | [12] 36.9% | [16] 25.8% | [17] 11.7% | [19] 18.6% | [20] 49.6%

CN(C)c1ccc(C2CC(c3ccccc3)=NN2/C=C2\SC(=O)NC2=O)cc1 (stereo not given)
inactive: [1] 88.7% | [2] 90.4% | [3] 87.4% | [4] 94.5% | [5] 67.2% | [6] 91.5% | [7] 90% | [8] 70.1% | [9] 90.5% | [10] 110% | [11] 57.7% | [12] 100% | [13] 89% | [14] 93.3% | [15] 96.5% | [16] 90.9% | [17] 98% | [18] 76% | [19] 115% | [20] 93.7%

CC(=O)OC[Si](C)(C)c1ccccc1
inactive: [1] 112% | [2] 95.9% | [3] 109% | [4] 110% | [5] 103% | [6] 92.1% | [7] 103% | [8] 95.8% | [9] 96.9% | [10] 117% | [11] 113% | [12] 102% | [13] 110% | [14] 105% | [15] 107% | [16] 103% | [17] 91.6% | [18] 96.2% | [19] 92.3% | [20] 97.8%

CCCOC(=O)C1(O)CCCC1
inactive: [1] 106% | [2] 92.9% | [3] 102% | [4] 109% | [5] 108% | [6] 89.8% | [7] 75% | [8] 105% | [9] 105% | [10] 118% | [11] 123% | [12] 110% | [13] 96.3% | [14] 112% | [15] 103% | [16] 121% | [17] 105% | [18] 88.1% | [19] 103% | [20] 107%

Cc1ccc(Nc2ncnc3c2sc2ncccc23)cc1
inactive: [1] 101% | [2] 91.7% | [3] 95.9% | [4] 103% | [5] 97.6% | [6] 106% | [7] 106% | [8] 98.2% | [9] 101% | [10] 107% | [11] 108% | [12] 53.8% | [13] 107% | [14] 103% | [15] 88.2% | [16] 97.6% | [17] 110% | [18] 100% | [19] 99.5% | [20] 101%

COc1cccc(/C=C2\SC(N3CCN(c4ccccn4)CC3)=NC2=O)c1
inactive: [1] 95.5% | [2] 108% | [3] 88.8% | [4] 93.6% | [5] 107% | [6] 92.7% | [7] 71.6% | [8] 94.5% | [9] 108% | [10] 119% | [11] 101% | [12] 82.2% | [13] 96.8% | [14] 99.2% | [15] 113% | [16] 102% | [17] 98.6% | [18] 110% | [19] 101% | [20] 103%

O=c1[nH]c2ccccc2cc1-c1nnc(Cc2ccccc2)o1
inactive: [1] 74.7% | [2] 85.3% | [3] 92.3% | [4] 82.6% | [5] 92.2% | [6] 76.2% | [7] 71.2% | [8] 83.3% | [9] 58.3% | [10] 64.4% | [11] 71.1% | [12] 30.8% | [13] 55.8% | [14] 79.6% | [15] 76.1% | [16] 78.4% | [17] 99.7% | [18] 80.8% | [19] 80% | [20] 65.8%

CCN(CC)P(=O)(N(CC)CC)N(CCCSC/C=C(\C)CC/C=C(\C)CCC=C(C)C)CCCN1CCN(C)CC1
inactive: [1] 110% | [2] 96.9% | [3] 108% | [4] 106% | [5] 101% | [6] 82.4% | [7] 91.6% | [8] 87.6% | [9] 101% | [10] 105% | [11] 106% | [12] 71.8% | [13] 98.7% | [14] 111% | [15] 91.3% | [16] 102% | [17] 96.4% | [18] 106% | [19] 110% | [20] 107%

CCn1cc(C(=O)O)c(=O)c2cc(F)c(N3CCN(S(=O)(=O)c4ccc(OC)c(OC)c4)CC3)cc21
inactive: [1] 99.6% | [2] 95.9% | [3] 102% | [4] 100% | [5] 108% | [6] 91.5% | [7] 90.6% | [8] 105% | [9] 99.5% | [10] 99.3% | [11] 108% | [12] 101% | [13] 93.6% | [14] 103% | [15] 109% | [16] 88.9% | [17] 93.8% | [18] 90.8% | [19] 106% | [20] 44.1%

Clc1cccc(Cl)c1Cn1c(-c2cncs2)nc2ccccc21
inactive: [1] 71% | [2] 88.6% | [3] 87.5% | [4] 97% | [5] 101% | [6] 71% | [7] 76.6% | [8] 73.1% | [9] 87.6% | [10] 99.5% | [11] 110% | [12] 35.3% | [13] 81% | [14] 82.5% | [15] 95% | [16] 98.2% | [17] 65.4% | [18] 96.8% | [19] 76.6% | [20] 89.5%

CC(=O)n1cc([C@H]2CC[C@H](c3cn(C(C)=O)c4ccccc34)c3c2[nH]c2ccccc32)c2ccccc21
inactive: [1] 75.7% | [2] 89.4% | [3] 77.6% | [4] 70.7% | [5] 90.4% | [6] 85.3% | [7] 65.1% | [8] 70% | [9] 93.5% | [10] 94.5% | [11] 93.2% | [12] 69.9% | [13] 91.4% | [14] 70.8% | [15] 96.5% | [16] 76.9% | [17] 80% | [18] 92.7% | [19] 89.5% | [20] 79.1%

COc1ccc(/C=C/c2cc(N3CCOCC3)c3cc(F)c(F)cc3n2)cc1OC
inactive: [1] 42.3% | [2] 34.8% | [3] 30% | [4] 63.9% | [5] 25.2% | [6] 49.7% | [8] 44.6% | [9] 40.8% | [10] 11.8% | [11] 48.3% | [12] 28.9% | [13] 49.3% | [14] 45.9% | [15] 52.2% | [16] 31.4% | [17] 31.4% | [18] 28.9% | [19] 45.4% | [20] 31.6%
active: [7] 7.5%

COc1ccc(-n2cnc3c(sc4ncc(Cl)cc43)c2=O)cc1
inactive: [1] 93.4% | [2] 97.8% | [3] 45.7% | [4] 96.9% | [5] 49.1% | [6] 42.9% | [7] 93.3% | [8] 67% | [9] 76.8% | [10] 113% | [11] 83.6% | [12] 87.9% | [13] 88.2% | [14] 113% | [15] 106% | [16] 65.8% | [17] 44.2% | [18] 91.6% | [19] 90.8% | [20] 105%

COc1ccc(/C=C2\CCCC3=C2NC(C)=NC3c2ccc(OC)c(OC)c2)cc1OC (stereo not given)
active: [2] -22.4% | [5] 0.649% | [7] -7.42% | [9] 9.19% | [10] -29.8% | [11] 7.29% | [12] 5.92% | [13] -0.933% | [14] 7.16% | [15] -16.6% | [17] 3.05% | [20] -42.1%
inactive: [1] 29.1% | [3] 47.4% | [4] 32.1% | [6] 30.1% | [8] 18% | [16] 20% | [18] 17.1% | [19] 20.2%

CCOC(=O)C(Cc1ccccc1)n1c(O)c(C=Nc2ccc(C(=O)OCCN(CC)CC)cc2)sc1=O (stereo not given)
active: [20] -36.1%
inactive: [1] 102% | [2] 96.7% | [3] 94.4% | [4] 103% | [5] 99.3% | [6] 84.2% | [7] 85.7% | [8] 74.4% | [9] 90.8% | [10] 95.5% | [11] 106% | [12] 89.3% | [13] 90.1% | [14] 89.3% | [15] 84.7% | [16] 97.2% | [17] 104% | [18] 86.5% | [19] 77.4%

Reference: PubChem BioAssay (NCI)
